3T3 cytotox = NIH 3T3 cell cytotoxicity | NIH 3T3 viability, CellTiter-Glo ATP luminescence, 48-72 h | Potency, µM (top dose mostly 96.7 µM), actives largely listed as inhibitors | 94,000 compounds, 4.3% hits | AID 1345082; further: nearly all actives have a fitted effect of over 55% in size
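Cells were seeded at 400 per well, treated with pin-transferred compound, and kept 48 or 72 hr at 37 °C before CellTiter-Glo addition and luminescence imaging of cellular ATP.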
Luciferase inh = inhibitors of firefly (Photinus pyralis) luciferase | AID 1347043 | 76,000 compounds, 2.5% hits | purified P. pyralis luciferase, luminescence, biochemical | Potency, µM (highest dose often 115 µM), most hits filed as inhibitors; further: nearly all actives have a fitted effect of over 65% in size
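Luminescence read by CCD imaging after purified firefly luciferase (10nM final) was added to substrate buffer holding 10uM D-luciferin and 10uM ATP, pH 7.5, pre-dosed with compound.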
NPR1 antag = blocks ANP-stimulated signaling of human Npr1 receptor; P16066; HEK293 hNpr1 GloSensor cGMP, ANP-stimulated luminescence; Potency, µM (top dose mostly 46.3 µM), actives largely listed as inhibitors; 76,000 compounds, 1.6% hits; calls by dose curve; further: nearly all actives have a fitted effect of over 60% in size
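HEK293 cells stably expressing human Npr1 and cGMP GloSensor pGS-40F, loaded 2 h with 2% GloSensor reagent, given compound 30 min at room temperature. Luminescence read before and 20 min after 0.1 nM hNppA.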
HEK293 tox = kills HEK 293 cells. HEK 293 viability, ATP luminescence (CellTiter-Glo), 48-72 h. Potency, µM (doses to about 115 µM), most hits filed as inhibitors. 94,000 compounds, 6.6% hits. AID 1345083; further: nearly all actives have a fitted effect of over 60% in size
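Pintool-delivered compounds were incubated with HEK 293 cells (250 cells/well) at 37 degree Celsius for 48 or 72 hr. ATP-dependent luminescence (CellTiter-Glo) then reported remaining viable cells.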
Hits are given with their value; - = inactive; ? = inconclusive; . = no result given. Sampled rows, rich in hits. Any-hit rate of the full collection: about 11%. Unless noted, the call rests on the fitted dose curve; in most records, active means well fitted curve in the direction sought with a large enough effect; inconclusive means small, poorly fitted or top-dose-only effect, or another doubt; inactive means no such curve, though single readings can be large; an effect the other way counts as inactive or inconclusive.

SMILES	3T3 cytotox	Luciferase inh	NPR1 antag	HEK293 tox
O=C(Nc1ccc2c(c1)OCCO2)C1CCN(C(=O)N2CC3CC(C2)[C@H]2CCCC(=O)N2C3)CC1 (stereo partly specified)	-	20µM	-	-
O=C(c1ccc2cc[nH]c2c1)N1CCCC(Cc2noc(-c3ccccc3)n2)C1 (stereo unspecified)	20µM	-	-	?
COc1ccccc1CNC[C@H]1Cn2cc(-c3ccc(C)cc3)nc2CO1	100µM	?	-	100µM
COc1ccccc1CNC(=O)C1CCCN1Cc1cccc(-c2ccc(C)c(Cl)c2)c1 (stereo unspecified)	39.8µM	.	.	39.8µM
CC(NC(=O)NC1CCN(Cc2ccc(-c3ccsc3)cc2)C1)c1ccccc1 (stereo unspecified)	-	.	.	-
CNC(=O)c1cccc(-c2cnc3[nH]cc(CC(=O)NC4CCC4)c3c2)c1	40µM	?	-	?
COc1ccc(C(=O)N2CCc3nc(-c4ccccc4)nc(-c4ccc(Cl)cc4)c3C2)cc1	?	.	.	22.4µM
CN(C)C(=O)C1CN(C(=O)Cc2cccc(Cl)c2)CC12CCOCC2 (stereo unspecified)	-	-	-	-
Cc1ccc(NC(=O)c2ccc(CN3C(=O)NC4(CCOCC4)C3=O)cc2)cc1	-	16µM	-	?
Cc1nn2c(c1-c1ccccc1[S+](C)(=O)[O-])N(Cc1ccccc1F)CCC2	32µM	-	-	?
O=C(Nc1ccccc1)c1nc2c(o1)CCN(Cc1cccs1)CC2	?	?	7.94µM	?
CN1CCCC[C@]2(C[C@H](C(=O)O)[C@H](c3ccccc3)N2C(=O)Cc2ccc(F)cc2)C1=O	?	.	.	-
COc1ccc(C2Cn3cnc(C(=O)N4CCC(C(=O)NCCc5ccccc5)CC4)c3CO2)cc1 (stereo unspecified)	-	-	-	-
O=C(NCc1ccc2c(c1)OCO2)c1cnc2c(c1)N(Cc1ccccc1)CCC2	50µM	-	-	?
Cc1nnc2ccc(N3CCN(C(=O)c4ccc(Cl)nc4)CC3)nn12	-	.	.	-
Cc1cc(CNC(=O)c2cccc(F)c2F)c2[nH]c(C)c(C)c2c1	?	-	-	35.5µM
COc1cccc(-c2cccc(CN3CCCC(C)(NC(C)=O)C3)c2)c1 (stereo unspecified)	?	?	-	?
O=C(c1ccsc1)N1CCc2c(nc3cc(-c4ccccc4Cl)[nH]n3c2=O)C1	39.8µM	35.5µM	-	-
Cc1cnc(CC2CCCN(C(=O)C3CC3)C2)n1C(C)C (stereo unspecified)	-	-	-	-
COc1ccc(C(=O)N2CCC(Oc3ccc(-c4noc(-c5ccccc5)n4)cc3)C2)cn1 (stereo unspecified)	-	?	11.2µM	-
COc1cccc(-c2cc(-c3ccc(OC)nc3)c3cncn3c2)c1	?	-	-	?
CCCNC(=O)C(C)(C)Oc1nn(Cc2ccccc2)c2ccc(COC)cc12	?	-	-	?
COc1ccccc1-n1c(=O)c(C(=O)NCC2CC2)nc2cccnc21	-	.	.	-
O=C(c1ccc(C(F)(F)F)cc1)N1CCC(C(=O)N2CCC(c3ccccc3)CC2)CC1	?	.	.	44.7µM
Fc1cccc(OC2CCNC2)c1 (stereo unspecified)	-	-	-	-
SMILES	3T3 cytotox	Luciferase inh	NPR1 antag	HEK293 tox
O=C(CCC1CCCN(S(=O)(=O)c2ccccc2)C1)NCC1CCCCC1 (stereo unspecified)	?	-	?	?
O=C(Cc1c[nH]c2ncc(-c3ccc(Cl)cc3)cc12)NCc1cccnc1	?	?	-	89.1µM
COc1ccc(CNC(=O)C[C@@H]2CCNC[C@@H]2Cc2cc(-c3ccc(C(C)(C)C)cc3)on2)cc1	25µM	-	-	?
Cc1ccc(NC(=O)Nc2cccc(-c3ccc(N4CCOCC4)nn3)c2)cc1	-	0.63µM	?	?
COc1ccc(-c2nnc3n2CCN(C(=O)Cc2ccccn2)C3)cc1	-	-	-	-
O=C(NCc1ccccc1F)c1ccc2nc(-c3cccnc3)oc2c1	-	.	.	?
N#Cc1ccc(-c2c(-c3ccccc3)ncn2CCNc2cccnc2)cc1	-	-	-	-
COc1ccccc1C(=O)N1CCC2(CC1)OC(=O)N(Cc1csc(C)n1)C2(C)c1ccccc1 (stereo unspecified)	?	-	-	-
COc1cccc(CN2CCC3(COc4ccccc4C(=O)N3)C2)c1 (stereo unspecified)	40µM	-	-	89µM
CC(=O)Nc1ccc(CN2CC3CCC(C2)N3c2ccc(C(F)(F)F)cc2)cc1	?	-	?	22µM
O=C(C[C@@H]1CCNC[C@@H]1Cc1cc(-c2ccc(F)cc2)on1)NCc1ccccc1	112µM	-	-	100µM
CN1CCOc2c(C(=O)NCc3cnn(C)c3)cc(-c3cccnc3)cc21	35µM	-	-	?
COc1ncc(-c2cccc(COc3ccc4c(cnn4CC[S+](C)(=O)[O-])c3)c2)cn1	-	?	?	71µM
CN(C)c1ncnc2sc3c(c12)CCN(Cc1ccco1)C3	?	-	-	?
CCn1c2ccccc2c2cc(C(=O)N3C[C@@H](Oc4ccccc4)C[C@@H]3C(=O)NC)ccc21	?	?	-	35.5µM
CCOc1ccccc1CN1CCCCCNC(=O)CC1c1ccccc1 (stereo unspecified)	?	-	-	?
Cc1cc(C)n(CCC(=O)N2CCC(CCOc3ccc(F)cc3)C2)n1 (stereo unspecified)	-	-	?	79.4µM
CCc1ccc(CNC(=O)c2cc3n(n2)CC(c2ccc(Cl)cc2)OC3)cc1 (stereo unspecified)	39.8µM	-	?	?
O=C(NCc1ccco1)c1ccc2c(c1)n(Cc1ccc(F)cc1)c(=O)c1ccnn12	22µM	-	-	?
COc1ccc(-c2cc(-c3ccncc3)c3cncn3c2)cn1	?	-	-	?
CC(C)OC(=O)N1CCC(COc2ccc3c(cnn3CCC(=O)O)c2)CC1	28µM	?	-	-
COCCOC1CCN(C(=O)c2cc(C)n(CCOC)c2C)CC1	-	20µM	-	-
COCCCN1CC2(CCN(C(=O)c3ccccc3N(C)C)CC2)CC1=O	-	-	-	-
COCC(=O)Nc1cc(C2CCCC2)nn1C	-	.	.	-
Cn1cnc2cc(-c3cccc(F)c3)cc(C(=O)NCc3cccnc3)c21	?	-	-	?
Cc1ccc(NC(=O)N2C[C@@H](F)C[C@H]2C(=O)N2CCc3ccccc3C2)cc1F	35µM	-	-	40µM
O=C(C1CCCN(Cc2cccc(-c3cccs3)c2)C1)N1CCOCC1 (stereo unspecified)	-	.	.	?

Screening results (PubChem)
